High-throughput results as filed in PubChem BioAssay.
A selection: hits, their analogues and other compounds. The true share with any hit is near 12%.
Sfp PPTase inh: Sfp phosphopantetheinyl transferase inhibition; Q9F4F7; Biochemical Sfp PPTase activity, qHTS; Potency, µM, without a hit: largest response in the series, negative = inhibition, usual class: inhibitors; 3.5% of 310,000 active;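 also: the enzyme is Sfp with the accession as filed and its product quenches rhodamine fluorescence; potency is read from the fitted curve at half-maximal effect; 0% = enzyme reaction without inhibitor and -100% = no enzyme wells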
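Sfp 15 nM + cpd, 15 min RT; start w/ rhodamine-CoA 5 uM, BHQ-2-YbbR 12.5 uM (final); 50 mM Hepes pH 7.6, 10 mM MgCl2, 0.01% NP-40, 0.01% BSA; read 525/598 nm at 0 and 30 min.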
HP1b chromo inh: blocks HP1-beta chromodomain binding to methylated histone tails | 0.56% of 390,000 active | AlphaScreen HP1-beta / biotin-H3K9me3 peptide binding | Potency, µM (highest dose often 114 µM), inactives show top-dose activity change, negative = inhibition, hits mostly inhibitors | P83916; also: potency is read from the fitted curve at half-maximal effect; nearly all actives have a fitted effect of over 70% in size
Target sequence (P83916 whole entry, looked up): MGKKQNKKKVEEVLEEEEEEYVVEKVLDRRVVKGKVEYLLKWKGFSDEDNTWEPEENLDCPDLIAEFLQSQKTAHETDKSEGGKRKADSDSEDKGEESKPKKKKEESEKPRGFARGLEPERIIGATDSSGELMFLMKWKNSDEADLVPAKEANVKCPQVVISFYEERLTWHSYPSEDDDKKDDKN
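HP1-beta protein (50 nM final) preincubated 30 min at room temperature with biotinylated H3(1-18)K9me3 peptide (50 nM) in PBS pH 7.4, 0.01% Tween-20, then compound added for 30 min. AlphaScreen streptavidin donor/nickel chelate acceptor beads (10 ug/mL final), 30 min dark, luminescence read.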
G9a inh-1: blocks human histone lysine methyltransferase G9a; Q96KQ7; G9a H3K9 monomethylation, AlphaScreen, 2 h; Potency, µM (titrated, usually from 102 µM), without a hit: top-dose activity, negative = inhibition, hits mostly inhibitors; 8.8% of 350,000 active; AID 504332; also: potency is read from the fitted curve at half-maximal effect; % is scaled to controls: 0 for no effect and ±100 for the full control effect; nearly all actives have a fitted effect of over 75% in size
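AlphaScreen detection with an anti-monomethyl H3K9 antibody quantified product after a 2 h room-temperature reaction containing 500 nM biotinylated H3K9 peptide, 20 µM SAM and 20 nM enzyme, which had been preincubated 15 min with compound.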
L3MBTL1 block: blocks human L3MBTL1; Q9Y468; AlphaScreen L3MBTL1–H3K9me1 peptide binding; Potency, µM (highest dose often 57.1 µM), inactives show top-dose activity, negative = inhibition, usual class: inhibitors; 0.66% of 230,000 active; also: potency is read from the fitted curve at half-maximal effect; % is scaled to controls: 0 for no effect and ±100 for the full control effect; nearly all actives have a fitted effect of over 60% in size
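L3MBTL1 50 nM + b-AHA-H3(1-15)K9me1 75 nM, 30 min RT; compound added, 30 min RT; streptavidin donor/Ni-chelate acceptor beads 10 ug/mL each final, 30 min RT dark; AlphaScreen read.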
JMJD2A Tudor: inhibitors of human JMJD2A Tudor domain | O75164 | AlphaScreen JMJD2A-Tudor / H3K4me3 peptide binding | Potency, µM (doses to about 114 µM), for inactives: top-dose activity change, negative = inhibition, hits mostly inhibitors | 4.4% of 390,000 active | AID 504339; also: potency is read from the fitted curve at half-maximal effect; % is scaled to controls: 0 for no effect and ±100 for the full control effect; nearly all actives have a fitted effect of over 50% in size
BAZ2B inh: BAZ2B (human) inhibition; Q9UIF8; AlphaScreen BAZ2B-H3K14Ac peptide displacement; Potency, µM (series often up to 114 µM), for the others: at the highest dose activity change, negative = inhibition, hits mostly inhibitors; 4.4% of 360,000 active; also: potency is read from the fitted curve at half-maximal effect; % is scaled to controls: 0 for no effect and ±100 for the full control effect; nearly all actives have a fitted effect of over 60% in size
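AlphaScreen luminescence quantifies BAZ2B engagement of H3K14Ac peptide; the protein and biotinylated peptide are both at 50 nM final, buffer PBS pH 7.4 with 0.01% Tween-20, all steps at room temperature.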
G9a inh-2: inhibits human G9a histone lysine methyltransferase, hit confirmation; Potency, µM, hits mostly inhibitors; AID 588344; 89% of 370 active; G9a H3K9 monomethylation, AlphaScreen, 2 h; shares compounds with JMJD2A Tudor; also: potency is read from the fitted curve at half-maximal effect; nearly all actives have a fitted effect of over 65% in size
RGS4 confirm: confirmation of human RGS4 inhibitors; shares compounds with JMJD2A Tudor; RGS4 GAP activity, Transcreener GDP fluorescence polarization; Potency, µM, most hits filed as inhibitors; 80% of 25 active; AID 602388
An asterisk follows results filed as active; ? = inconclusive; / = no result given; [ ] = dose if it differs, or a comment. Calls follow the shape of the dose curve; as a rule, active = well fitted curve in the direction sought with a large enough effect; inconclusive = small, poorly fitted or top-dose-only effect, or another doubt; inactive = no such curve, though single readings can be large; an effect the other way counts as inactive or inconclusive.

SMILES	Sfp PPTase inh	HP1b chromo inh	G9a inh-1	L3MBTL1 block	JMJD2A Tudor	BAZ2B inh	G9a inh-2	others
CCn1c2ccccc2c2cc(NC(=O)N3CCOCC3)ccc21	-3%	-11%	?	/	-18%	?	10*
Cc1cccc(C(=O)NC2CCN(CC(=O)Nc3ccccc3Cl)CC2)c1	23%	26%	28%	8%	-13%	-26%	/
COc1cc(C2c3c(oc4ccc(F)cc4c3=O)C(=O)N2c2nc(C)c(C)s2)cc(OC)c1OC (stereo not drawn)	/	36%	25%[59 µM]	/	-1%	32%	/
CCn1c2ccccc2c2cc(CN3CCN(Cc4ccc(Br)cc4)CC3)ccc21	/	?	0.89µM*	/	4.5µM*	25µM*	25*
O=C(Nc1nc(-c2ccccn2)cs1)c1cccc(-n2cnnn2)c1	?	105%	10%[59 µM]	?	79µM*	50µM*	/	RGS4 confirm=?
COc1cc2cc(C(=O)N3CCOCC3)cc(-c3ccc(C)cc3)c2cc1OC	-15%	9%	?	/	-33%	-18%	/
CN1CCN(c2ccccc2NC(=O)c2cccc([N+](=O)[O-])c2)CC1	9%	4%	?	-7%	-34%	-19%	/
